# In PubChem BioAssay (NCI):
# Compounds without any hit were thinned out: in the full panel of roughly 79,000, 15% have a hit. A number with no mark means an inactive call. Active and inactive are the calls of the source. No stated cut-off is given here; in the data, active means growth inhibition above about 70%; inactive means the rest.
# Experiments:
# [1] = NCI Yeast Anticancer Drug Screen. Data for the rad52 strain (AID 147);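 further: 0% = growth of vehicle-treated control cultures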; conditions: S. cerevisiae rad52 mutant growth inhibition, hits give high values
# Summary of the method: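 Screen used a yeast mutant impaired in DNA repair. After compound exposure, growth was measured. Values reflect inhibition compared with vehicle-treated cells.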
# [2] = NCI Yeast Anticancer Drug Screen. Data for the wt1 strain (AID 149);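 further: 0% = growth of vehicle-treated wt1 cultures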; conditions: S. cerevisiae wt1 strain (SPY 50644) growth inhibition, hits give high values
# Summary of the method: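 Compounds are added to wt1 yeast cultures. Growth is then measured. Inhibition is expressed relative to vehicle-treated controls.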
# [3] = NCI Yeast Anticancer Drug Screen. Data for the rad50EPP+ strain (AID 151);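 further: 0% = growth of vehicle-treated control cultures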; conditions: S. cerevisiae rad50 mutant strain, hits give high values
# Summary of the method: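 Exposing the rad50EPP+ strain to each compound, growth was compared with vehicle-only cultures to give inhibition.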
# [4] = NCI Yeast Anticancer Drug Screen. Data for the mgt1 strain (AID 153); conditions: S. cerevisiae mgt1 mutant growth inhibition, hits give high values
# Summary of the method: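 Genetically defined yeast (mgt1) treated with compound; inhibition of growth expressed against vehicle-treated controls.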
# [5] = NCI Yeast Anticancer Drug Screen. Data for the rad50 strain (AID 155);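 further: 0% = growth of vehicle-only cultures of the same strain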; conditions: S. cerevisiae rad50 strain growth inhibition, hits give high values
# Summary of the method: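 Inhibition values express reduced yeast growth in compound-treated cultures relative to vehicle-treated controls.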
# [6] = NCI Yeast Anticancer Drug Screen. Data for the mec2-1 strain (AID 157); conditions: S. cerevisiae mec2-1 strain, hits give high values
# Summary of the method: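 Readout is yeast growth inhibition, normalised to vehicle-treated controls, in the mec2-1 strain exposed to compound.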
# [7] = NCI Yeast Anticancer Drug Screen. Data for the rad14 strain (AID 159);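 further: 0% = growth of vehicle-treated control cultures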; conditions: S. cerevisiae rad14 strain growth inhibition, hits give high values
# Summary of the method: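 A mutant yeast strain defective in DNA damage repair is treated with compound; inhibition of its growth is scored against untreated, vehicle-exposed cultures.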
# [8] = NCI Yeast Anticancer Drug Screen. Data for the sgs1 mgt1 strain (AID 161);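 further: 0% = growth of cultures given vehicle only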; conditions: S. cerevisiae sgs1 mgt1 strain, hits give high values
# Summary of the method: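 Percent growth inhibition was derived by comparing compound-exposed mutant yeast with vehicle-exposed cultures. The strain carries alterations in DNA damage repair.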
# [9] = NCI Yeast Anticancer Drug Screen. Data for the CLN2oe strain (AID 163);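 further: 0% = growth of vehicle-only control cultures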; conditions: S. cerevisiae CLN2oe strain, hits give high values
# Summary of the method: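 Values reflect how much compound exposure reduced yeast growth, referenced to vehicle-exposed cells. Assay organism is a strain with a defined genetic change affecting cell-cycle control.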
# [10] = NCI Yeast Anticancer Drug Screen. Data for the cln2 rad14 strain (AID 165);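 further: 0% = growth equal to vehicle treated cultures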; conditions: S. cerevisiae cln2 rad14 strain, hits give high values
# Summary of the method: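 Relative to vehicle controls, growth inhibition of compound-treated cln2 rad14 yeast was recorded.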
# [11] = NCI Yeast Anticancer Drug Screen. Data for the bub3 strain (AID 167); conditions: S. cerevisiae bub3 mutant strain, hits give high values
# Summary of the method: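 Steps: expose the mutant yeast strain to compound; grow alongside vehicle-treated cultures; measure growth; express inhibition against the vehicle cultures.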
# [12] = NCI Yeast Anticancer Drug Screen. Data for the wt2 strain (AID 169);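 further: 0% = growth of vehicle-treated yeast cultures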; conditions: S. cerevisiae wt2 strain growth inhibition, hits give high values
# Summary of the method: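 Values express reduction in yeast growth under compound treatment, referenced to vehicle-treated cells.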
# [13] = NCI Yeast Anticancer Drug Screen. Data for the mlh1 strain (AID 171);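 further: 0% = growth of vehicle-treated control cultures of the same strain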; conditions: S. cerevisiae mlh1 strain growth inhibition, hits give high values
# Summary of the method: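 Steps: expose the defined-mutant yeast strain to compound; expose a parallel culture to vehicle; measure growth; express compound effect as inhibition relative to the vehicle culture.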
# [14] = NCI Yeast Anticancer Drug Screen. Data for the mlh1 rad18 strain (AID 175); conditions: S. cerevisiae mlh1 rad18 strain growth inhibition, hits give high values
# Summary of the method: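 Test agents were incubated with a yeast strain of defined genotype (DNA damage repair defect). Inhibition of growth was derived by comparison with vehicle-exposed cultures.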
# [15] = NCI Yeast Anticancer Drug Screen. Data for the rad18 strain (AID 177); conditions: S. cerevisiae rad18 mutant growth inhibition, hits give high values
# Summary of the method: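 A genetically defined yeast mutant impaired in DNA damage repair was treated with test compounds, then its growth was measured against cultures receiving vehicle alone.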
# [16] = at 5.0 µM (retest, dose inferred, filed as 0.5)
# [17] = at 50.0 µM (retest, dose inferred, filed as 5.0)
smiles,measurement,setting,value
COC1=C(OC)C(=O)C(Sc2ccc3ccccc3c2)=CC1=O,growth inhibition,[1]; at 1.2 µM,-19%
same,growth inhibition,[1]; at 3.7 µM,-19%
same,growth inhibition,[1]; at 11.0 µM,56%
same,growth inhibition,[1]; at 33.0 µM,93% (active)
same,growth inhibition,[1]; at 100.0 µM,92% (active)
same,growth inhibition,[2]; at 1.2 µM,-73%
same,growth inhibition,[2]; at 3.7 µM,-61%
same,growth inhibition,[2]; at 11.0 µM,-13%
same,growth inhibition,[2]; at 33.0 µM,94% (active)
same,growth inhibition,[2]; at 100.0 µM,92% (active)
same,growth inhibition,[3]; at 1.2 µM,-29%
same,growth inhibition,[3]; at 3.7 µM,-10%
same,growth inhibition,[3]; at 11.0 µM,67%
same,growth inhibition,[3]; at 33.0 µM,95% (active)
same,growth inhibition,[3]; at 100.0 µM,97% (active)
same,growth inhibition,[4]; at 1.2 µM,-46%
same,growth inhibition,[4]; at 3.7 µM,-47%
same,growth inhibition,[4]; at 11.0 µM,8%
same,growth inhibition,[4]; at 33.0 µM,94% (active)
same,growth inhibition,[4]; at 100.0 µM,92% (active)
same,growth inhibition,[5]; at 1.2 µM,-15%
same,growth inhibition,[5]; at 3.7 µM,0%
same,growth inhibition,[5]; [16],17%
same,growth inhibition,[5]; at 11.0 µM,19%
same,growth inhibition,[5]; at 33.0 µM,92% (active)
same,growth inhibition,[5]; [17],97% (active)
same,growth inhibition,[5]; at 50.0 µM,89.4% (active)
same,growth inhibition,[5]; at 100.0 µM,83% (active)
same,growth inhibition,[6]; at 1.2 µM,-69%
same,growth inhibition,[6]; at 3.7 µM,-40%
same,growth inhibition,[6]; [16],29%
same,growth inhibition,[6]; at 11.0 µM,19%
same,growth inhibition,[6]; at 33.0 µM,95% (active)
same,growth inhibition,[6]; [17],98% (active)
same,growth inhibition,[6]; at 50.0 µM,93.3% (active)
same,growth inhibition,[6]; at 100.0 µM,89% (active)
same,growth inhibition,[7]; at 1.2 µM,-18%
same,growth inhibition,[7]; at 3.7 µM,-8%
same,growth inhibition,[7]; at 11.0 µM,64%
same,growth inhibition,[7]; at 33.0 µM,96% (active)
same,growth inhibition,[7]; at 100.0 µM,93% (active)
same,growth inhibition,[8]; [16],5%
same,growth inhibition,[8]; [17],80% (active)
same,growth inhibition,[8]; at 50.0 µM,91.8% (active)
same,growth inhibition,[9]; at 1.2 µM,5%
same,growth inhibition,[9]; at 3.7 µM,19%
same,growth inhibition,[9]; at 11.0 µM,45%
same,growth inhibition,[9]; at 33.0 µM,85% (active)
same,growth inhibition,[9]; at 100.0 µM,87% (active)
same,growth inhibition,[10]; [16],4%
same,growth inhibition,[10]; [17],-12%
same,growth inhibition,[10]; at 50.0 µM,85.8% (active)
same,growth inhibition,[11]; at 1.2 µM,-11%
same,growth inhibition,[11]; at 3.7 µM,0%
same,growth inhibition,[11]; [16],3%
same,growth inhibition,[11]; at 11.0 µM,-3%
same,growth inhibition,[11]; at 33.0 µM,89% (active)
same,growth inhibition,[11]; [17],79% (active)
same,growth inhibition,[11]; at 50.0 µM,91.2% (active)
same,growth inhibition,[11]; at 100.0 µM,87% (active)
same,growth inhibition,[12]; at 1.2 µM,-35%
same,growth inhibition,[12]; at 3.7 µM,-43%
same,growth inhibition,[12]; at 11.0 µM,33%
same,growth inhibition,[12]; at 33.0 µM,96% (active)
same,growth inhibition,[12]; at 100.0 µM,94% (active)
same,growth inhibition,[13]; at 1.2 µM,-39%
same,growth inhibition,[13]; at 3.7 µM,-38%
same,growth inhibition,[13]; at 11.0 µM,25%
same,growth inhibition,[13]; at 33.0 µM,95% (active)
same,growth inhibition,[13]; at 100.0 µM,95% (active)
same,growth inhibition,[14]; [16],47%
same,growth inhibition,[14]; [17],96% (active)
same,growth inhibition,[14]; at 50.0 µM,89.6% (active)
same,growth inhibition,[15]; at 1.2 µM,-36%
same,growth inhibition,[15]; at 3.7 µM,-25%
same,growth inhibition,[15]; at 11.0 µM,58%
same,growth inhibition,[15]; at 33.0 µM,92% (active)
same,growth inhibition,[15]; at 100.0 µM,87% (active)
